Laboratory results as given in PubChem BioAssay AID504834 (National Center for Advancing Translational Sciences (NCATS), 2011).
Out of some 320,000 compounds screened, about 22,000 (6.9%) were called active. About 27% were inconclusive and are not listed. The sample holds actives, similar compounds and a random draw of the others, so the mix is not that of the screen. Values without a mark were called inactive. Calls follow the shape of the dose curve; as a rule, active = well fitted inhibition curve with a large enough effect; inconclusive = small, poorly fitted or top-dose-only effect, or another doubt; inactive = no such curve, though single readings can be large or run the other way. Where a SMILES comes first, the peptide text is derived from it. [ ]: non-standard residue; d: D form. The star is where a group is joined. PhAc = O=C(Cc1ccccc1)*

assay: Primary qHTS for delayed death inhibitors of the malarial parasite plastid, 96 hour incubation; details: P. falciparum luciferase reporter growth; series mostly up to 28.7 µM; activity change, negative = inhibition: at the top concentration
In short: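 Readout is luminescence from an integrated firefly luciferase in P. falciparum. Red cells, 2% hematocrit and 0.05% parasitemia final, were cultured with compound through two parasite generations (96 hours) at 37 C, 5% CO2.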
% is scaled to controls: 0 for no effect and ±100 for the full control effect; potency is read from the fitted curve at half-maximal effect.

In order of rising “activity change, negative = inhibition” value:
1. COc1ccccc1C(=O)Nc1ccnn1C1CCN(Cc2cnn(C)c2)CC1  -28.4%
2. Oc1ccc(CN2CCN(c3ncccn3)CC2)cc1  -25.8%
3. COc1ccc(NS(=O)(=O)c2ccc3oc(SCC(N)=O)nc3c2)cc1  -25%
4. COc1ccc(C(CNC(=O)c2ccc(NS(=O)(=O)c3ccc(F)c(C)c3)cc2)N(C)C)cc1 (stereo not given)  -24.6%
5. COC(=O)c1cc2c(N)c(C(=O)c3ccc(Cl)cc3)sc2nc1C(OC)OC  -24.3%
6. CCOC(=O)c1c(NC(=S)Nc2ccccc2C)sc2c1CCC2  -22.4%
7. Cc1cccc([C@@H]2[C@@H]3C(=O)N(Cc4ccccc4)C(=O)[C@@H]3[C@]3(Cc4ccc(Cl)cc4)C(=O)N(c4cccc(Cl)c4)C(=O)N23)c1  -22.4%
8. O=C(CCc1nc(-c2ccccc2)no1)Nc1cccc(C(=O)NC2CC2)c1  -21.5%
9. Cc1ccc(NC(=S)N/N=C2/CCCc3c(C)cc(C)cc32)cc1  -20.2%
10. Cn1c(CCN2CCCC2)nc2cc(NS(=O)(=O)c3ccccc3)ccc21  -19.7%
11. CCOC(=O)C1CCN(S(=O)(=O)c2ccc3c(c2)N(C)C(=O)CC(=O)N3C)CC1  -18.2%
12. O=C(CN1C(=O)NC2(CCCCC2)C1=O)N1CCN(C(=O)c2cccs2)CC1  -11%
13. Cc1csc(NC(=O)C2CCN(S(=O)(=O)c3ccccc3)CC2)n1  -10.6%
14. CCN(CC(=O)Nc1c(F)cccc1F)C(=O)c1ccc(S(=O)(=O)N2CCCCC2)cc1  -2.32%
15. Cc1c(C)c(C)c(S(=O)(=O)N2CCC3(CC2)OCCO3)c(C)c1C  -0.851%
16. O=C(CN1CCN(c2ccccn2)CC1)NC1CCCCC1  0%
17. COc1cccc(OC)c1C(=O)N1CCN(Cc2cccnc2)CC1  0%
18. CCOc1ccc(N(CC(=O)NCCOc2ccccc2OC)S(=O)(=O)c2ccccc2)cc1  0.187%
19. Cc1ccn2c(=O)nc(SCC(=O)NCc3ccc(F)cc3)nc2c1  0.481%
20. Cc1cccc(N2C(=O)C3C(c4ccccc4)OC4(C(=O)c5ccccc5C4=O)C3C2=O)c1 (stereo not given)  1.05%
21. CCOC(=O)c1c(NC(=S)Nc2ccccc2)sc2c1CCN(C)C2  1.12%
22. Cc1ccc(CNC(=O)c2ccc(CS(=O)Cc3cccc(Cl)c3)o2)cc1 (stereo not given)  1.49%
23. CN(C)C(CNC(=O)c1cccc(S(=O)(=O)Nc2ccc(Br)cc2)c1)c1ccco1 (stereo not given)  2.97%
24. COc1ccc(CCNC(=O)c2cnc(Cl)c(Cl)c2)cc1  4.95%
25. Cc1cccc(OCC(=O)Nc2ccc(NC(=O)c3ccco3)c(C)c2)c1  5.79%
26. CC(C)C[C@@H](NC(=O)[C@H]1CCCN1C(=O)Cc1ccccc1)C(N)=O (PhAc-[dP]-[dL]-NH2)  6.07%
27. CS(=O)(=O)N1CCN(CC(=O)NC2CCCC2)CC1  9.01%
28. O=C(NC1(C(F)(F)F)NC(=O)N(C2CCCCC2)C1=O)c1ccco1 (stereo not given)  12.9%
29. CCOCCCNC(=O)C1(O)c2cc(Br)ccc2NC(=O)N1c1ccc(C)c(C)c1 (stereo not given)  14.5%
30. CSc1nnc2ccc(-c3ccc(C)cc3)nn12  16.1%
31. COCCN1CCN(C(=O)c2cc(COc3ccc(F)cc3Cl)on2)CC1  19.3%
32. CC12C(=O)N(c3ccccc3)C(=O)C1C(c1ccccc1)N1CCCN12 (stereo not given)  20.4%
33. Cc1ccccc1N1CCN(C2CCCN(C(=O)c3cn4c(C)cccc4n3)C2)CC1 (stereo not given)  20.5%
34. O=C(CN1C(=O)NC2(CCCCCC2)C1=O)NCc1cccs1  24.4%
35. COc1ccc(CNC(=O)[C@H](Cc2c[nH]c3ccccc23)NC(C)=O)cc1OC  24.8%
36. CC1(C)c2[nH]c3ccccc3c2C[C@H]2C(=O)N(N)CC(=O)N21  24.9%
37. CC(=O)NC(Cc1c[nH]c2ccccc12)C(=O)NCCc1ccccc1 (stereo not given)  26.3%
38. O=C(Cn1c(-c2cscn2)nc2ccccc21)Nc1ccc(Cl)cc1  28.7%
39. CCOC(=O)c1c(NC(=O)Cn2nc(C(F)(F)F)cc2C)sc2c1CCC2  31.5%
40. COc1cccc(C(=O)NC(=O)Nc2nc(C)cc(C(F)(F)F)n2)c1  43.9%
41. COc1ccc(N2C(=O)C(Cc3ccccc3)NC2=S)cc1 (stereo not given)  44.9%
42. COCCN1CCn2c(nc3cc(NS(C)(=O)=O)ccc32)C1  46.5%
43. CCOCC(=O)Nc1sc2c(c1C(=O)OCC)CCCC2  50%
44. COc1cc2ccccc2cc1C(=O)Nc1ccc(N2CCOCC2)cc1  73.9%
45. Nc1c(C(=O)NCc2ccccc2)sc2nc3c(cc12)C(=O)CCC3  84.8%
46. O=[N+]([O-])c1ccccc1N/N=C1\CCc2ccccc21  219%
47. COc1ccc(C2C(C(C)=O)=C(O)C(=O)N2Cc2cccnc2)cc1 (stereo not given)  243%

With `COc1ccccc1C(CNC(=O)c1cccc(S(=O)(=O)Nc2ccc(F)cc2)c1)N(C)C` (stereo not given) the Potency was 8.28 µM (active).
For `O=C(Cn1c(-c2cncs2)nc2ccccc21)NC1CCCC1`, the Potency was 9.28 µM (active).
For `COc1ccccc1-c1nn(Cc2ccccc2)cc1C(=O)N1CCN(c2ncccn2)CC1`, the Potency was 13.1 µM (active).
In the case of `COc1cccc(NC(=O)[C@H](Cc2c[nH]c3ccccc23)NC(=O)[C@@H]2Cc3ccccc3CN2)c1`, the Potency was 11.7 µM (active).
With `CCCCNC(=S)N/N=C1\CCCCc2ccccc21` the Potency was 9.28 µM (active).
With `CCOC(=O)c1c(NC(=O)NC(C)(C)C)sc2c1CCN(C)C2` the Potency was 4.15 µM (active).
With `CCOC(=O)c1c(NC(=S)NC)sc2c1CCCC2` the Potency was 8.28 µM (active).
With `O=C1CN(C(=O)CN2C(=O)NC3(CCCCC3)C2=O)c2ccccc2N1` the Potency was 14.7 µM (active).
With `CC(C)OC(=O)c1sc2nc3c(cc2c1N)C(=O)CCC3` the Potency was 5.22 µM (active).
In the case of `Cc1cccc(N2C(=O)N3[C@H](c4ccc(F)cc4)[C@@H]4C(=O)N(C5CCCCC5)C(=O)[C@@H]4[C@]3(Cc3ccccc3)C2=O)c1`, the Potency was 13.1 µM (active).
For `COc1ccc([C@@H]2[C@@H]3C(=O)N(C(C)(C)C)C(=O)[C@@H]3[C@]3(Cc4ccccc4)C(=O)N(c4cccc(Br)c4)C(=O)N23)cc1`, the Potency was 1.65 µM (active).
With `C[C@@]12C(=O)N(c3cccc(Br)c3)C(=O)N1[C@H](c1ccc(Cl)cc1)[C@@H]1C(=O)N(C3CCCCC3)C(=O)[C@@H]12` the Potency was 16.5 µM (active).
For `O=C1[C@H]2[C@@H](c3ccc(F)cc3)N3C(=O)N(c4ccc(C(F)(F)F)cc4)C(=O)[C@@]3(Cc3ccccc3)[C@H]2C(=O)N1C1CCCCC1`, the Potency was 5.22 µM (active).
